The campaign covered roughly 270,000 compounds. About 1,100 (0.41%) were called active. Another 3% or so got no clear call; they are omitted. Many of the other results were omitted from the sample, so actives are more common in it than they were. A number with no mark means an inactive call. Calls come from the whole dose curve.
Experiment: qHTS Assay for Inhibitors of Influenza NS1 Protein Function; note: actives are rising curves; nearly all actives have a fitted effect of over 50% in size
Conditions: series mostly up to 46.1 µM; activity, positive = more growth: at the top concentration
Excerpt: NIH Chemical Genomics Center [NCGC]
NIH Molecular Libraries Probe Centers Network [MLPCN]
Assay Submitter (PI): Daniel Engel
Influenza is a world-wide public health problem and emerging forms of the virus have the potential to cause a pandemic of equal or greater magnitude to the outbreaks recorded in 1918, 1957 or 1968. Vaccine development is proceeding and there also exist two classes of anti-influenza compounds. However these therapeutic modalities are neither fully effective nor widely enough available to fulfill global needs. In addition their potential usefulness against newly emergent strains is not known. Efforts are needed to develop novel agents against influenza virus, including broad-spectrum agents. Identification of small molecules that inhibit NS1 function either directly or by interfering with specific cellular pathways may be a key to increasing our defense against the virus.
We have miniaturized and optimized a cell based assay in which NS1 from influenza A is expressed in the budding yeast S. cerevisiae. NS1 is a multi-functional protein that counters the host innate immune response and facilitates viral versus cellular gene expression. Expression of NS1 causes a pronounced slow growth phenotype in yeast due to its intrinsic molecular activities. Small molecules that suppress the slow growth phenotype can be identified by a straightforward growth recovery assay using optical density (OD) as the measurement. The same yeast strain not expressing NS1 was used as positive control in the yeast growth recovery assay.
The yeast S. cerevisiae control and NS1 expressing cells were kindly supplied by laboratory of Dr. Daniel Engel, University of Virginia. Yeast starter cultures were stored in single use aliquots at -80C.
1. Yeast culture medium per liter: 1.2 g Yeast Nitrogen Base (w/out amino acids and Ammonium Sulphate), 5.0g Ammonium Sulphate, 0.77g -URA DO (drop-out) Supplement, adjust pH to 6.0. Adjust to 2% glucose prior to inoculating with yeast.
2. Yeast assay medium: 1.2 g Yeast Nitrogen Base (w/out amino acids and Ammonium Sulphate), 5.0g Ammonium Sulphate, 0.77g -URA DO (drop-out) Supplement, adjust pH to 6.0. Adjust to 2% D-galactose prior to inoculating with yeast.
1. Inoculate 100 mls of yeast culture medium with 1 ml of frozen yeast aliquote. Incubate overnight at 30C, 250RPM.
2. Harvest overnight culture at 4000 RPM and wash pellet with 15 mls H2O 3x.
3. Re-suspend washed pellet in 10 mls of yeast assay medium.
4. Prepare a 1:100 dilution of re-suspended culture in yeast assay medium.
5. Dispense 3.5 ul per well of reagents in step 4 in columns 2-48 in a black clear bottom 1536 well plate.
6. Dispense 3.5 ul per well of yeast assay medium in column 1 only.
7. Transfer 23 nl of compound per well.
8. Dispense 3.5 ul per well of yeast assay medium in columns 1-48.
9. Read plate using Viewlux protocol for optical density 600 (OD600) using excitation filter 600nm.
Potency is the fitted concentration of half-maximal effect.

| Structure (SMILES) | activity, positive = more growth [%] | Potency |
| --- | --- | --- |
| Cc1cccc(N2C(=O)N3[C@H](c4ccc(F)cc4)[C@@H]4C(=O)N(C5CCCCC5)C(=O)[C@@H]4[C@]3(Cc3ccccc3)C2=O)c1 | 4.58 |  |
| Cc1ccc(O)c(CNc2nc3ccccc3[nH]2)c1 | 15.3 |  |
| Cc1cc2cc(CNC(=O)c3ccc(S(=O)(=O)N4CCOCC4)cc3)ccc2[nH]1 | -8.99 |  |
| CC(CN1CCOCC1)OC(=O)c1ccc(C(C)(C)C)cc1 (stereo not drawn) | -23.1 |  |
| Cc1cccc(-n2ncc(Cl)c(Cl)c2=O)c1 | -6.42 |  |
| Clc1ccccc1CSc1nnc(-c2ccco2)c(-c2ccco2)n1 | 10.7 |  |
| c1ccc(Nc2nc(N3CCOCC3)c3ccccc3n2)cc1 | -30.2 |  |
| O=C(NCCCc1ccccc1)C(=O)c1c[nH]c2ccccc12 | -5.78 |  |
| CC1(C(=O)NNC(=S)NCC2CCCO2)CC1(Cl)Cl (stereo not drawn) | -1.43 |  |
| CCOC(=O)CC1COCCN1C(=O)c1cc(COc2ccc(F)c(F)c2)on1 (stereo not drawn) | -7.11 |  |
| CSCc1nnc(NC(=O)c2ccc(S(=O)(=O)N3CCCCC3C)cc2)o1 (stereo not drawn) | -18.6 |  |
| O=C(Nc1ccc(C2CC2(Cl)Cl)cc1)c1cccc([N+](=O)[O-])c1 (stereo not drawn) | -29.5 |  |
| Oc1ccccc1-c1cc(-c2ccc(Cl)cc2)n[nH]1 | -6.76 |  |
| O=C(NC(=S)N1CCCCC1c1cccnc1)c1ccccc1 (stereo not drawn) | -11 |  |
| Cc1ccc(S(=O)(=O)Nc2ccccc2CNc2c(C)n(C)n(-c3ccccc3)c2=O)cc1 | -70 |  |
| CCOC(=O)C(Cc1ccc(N)cc1)N1C(=O)c2ccccc2C1=O (stereo not drawn) | 11.2 |  |
| CC(C)OCC(O)CN1CCN(C(c2ccccc2)c2ccccc2)CC1 (stereo not drawn) | 0.765 |  |
| Cc1cc2cc(CNC(=O)c3cccs3)ccc2[nH]1 |  | 7.08 µM (active) |
| COCCN1C(=O)N(c2ccc(Cl)cc2)C(=O)C1CC(=O)Nc1cc(OC)cc(OC)c1 (stereo not drawn) | -4.12 |  |
| COc1ccc(CNC(=O)C(c2ccc(O)cc2)N(Cc2ccco2)C(=O)c2snc(C(N)=O)c2N)cc1 (stereo not drawn) | 12.4 |  |
| Cc1ccc(NS(=O)(=O)c2ccc3c(c2)n(C)c(=O)c(=O)n3C)c(C)c1 | 3.06 |  |
| COc1ccc(C2CC(c3cccs3)=NN2C(=O)COC(=O)c2cc3ccccc3cc2O)cc1OC (stereo not drawn) | 24.1 |  |
| COC(=O)C1=C(C)N=C2SC(C)C(=O)N2C1/C=C/c1ccccc1 (stereo not drawn) |  | 11.2 µM (active) |
| Cc1ccc(CSc2nc(-c3ccccc3)c(C#N)c(=O)[nH]2)cc1 | 2.5 |  |
| O=c1cc(O)nc(SCc2ccccc2Cl)[nH]1 |  | 5.01 µM (active) |
| Cc1cccc([C@@H]2[C@@H]3C(=O)N(Cc4ccccc4)C(=O)[C@@H]3[C@]3(C)C(=O)N(c4ccc(Br)cc4)C(=O)N23)c1 |  | 11.2 µM (active) |
| CCC(C)c1ccc(NC(=S)N2CCCC2)cc1 (stereo not drawn) | -46 |  |

| Structure (SMILES) | activity, positive = more growth [%] | Potency |
| --- | --- | --- |
| Cc1ccc(O)c(/C=N/NC(=O)COc2ccc3c(C)cc(=O)oc3c2)c1 | 1.86 |  |
| O=C(Nc1ncc([N+](=O)[O-])s1)C1COc2ccccc2O1 (stereo not drawn) | -114 |  |
| CN(C)c1ccc(/C=C/C(=O)c2ccc(C(C)(C)C)cc2)cc1[N+](=O)[O-] |  | 12.6 µM (active) |
| COc1ccc(Cn2c(=S)[nH]c3cc(C(=O)N4CCCCC4)ccc3c2=O)cc1 | -2.06 |  |
| COc1ccc(NC(=O)CN2CCN(S(=O)(=O)c3ccc(F)cc3)CC2)cc1Cl | -4.2 |  |
| COc1ccc(Nc2nc(Cl)nc(NCc3ccco3)n2)cc1 | 12.3 |  |
| O=C(/C=C/c1ccco1)NC(=S)N1CCCCC1 | 4.86 |  |
| COc1ccc(NCCc2ccccn2)cc1 | -5.94 |  |
| O=C(/C=C/c1ccco1)NC(=S)Nc1ccccc1Br | 13.4 |  |
| COc1ccc(C(=O)CSc2nnc(-c3ccco3)o2)cc1 | -3.53 |  |
| CC(C)OC(=O)c1c(NC(=O)c2ccco2)sc2c1CCCC2 | -1.83 |  |
| CCc1ccc(-c2nc(SCC(=O)NC3CCCC3)n[nH]2)cc1 | 0.78 |  |
| C=CCn1c(C23CC4CC(CC(C4)C2)C3)n[nH]c1=S | 20.4 |  |
| CCc1ccc(S(=O)(=O)Nc2cc3c(cc2N2CCCCC2)n(C)c(=O)c(=O)n3C)cc1 |  | 2.82 µM (active) |
| COc1ccc(-c2nc(CS(=O)CC(=O)NCc3ccccn3)c(C)o2)cc1 (stereo not drawn) |  | 14.1 µM (active) |
| Cc1nonc1NC(=O)c1oc2ccccc2c1C | -9.93 |  |
| Cc1ccc(-c2ccc(=O)n(CC(=O)NCCCN3CCCCC3)n2)cc1 |  | 3.55 µM (active) |
| Cc1cc(=O)[nH]c(SCc2cc(Cl)ccc2OC(F)F)n1 |  | 3.16 µM (active) |
| CCOC(=O)CC1(NC(=O)c2cc(COc3cncc(Cl)c3)on2)CCCCC1 | -17.2 |  |
| O=C(CNC(=O)c1ccc(F)cc1)c1ccccc1 | 8.64 |  |
| O=C(Nc1ccc(S(=O)(=O)N2CCCCCC2)cc1)c1c(F)cccc1F | -18.2 |  |
| CCC1CCCCN1CCCNC(=O)Cn1nc(-c2ccccc2)ccc1=O (stereo not drawn) | -10.3 |  |
| CN(C)c1ccc(/C=C/C(=O)c2ccc(O)cc2)cc1[N+](=O)[O-] | 1.82 |  |
| COc1ccccc1NC(=O)CN1CCN(S(=O)(=O)c2ccc(Br)cc2)CC1 | -5.14 |  |
| COC(=O)C1=C(C)NC(=O)NC1/C=C/c1ccccc1 (stereo not drawn) | -6.7 |  |
| Cc1cc(C(=O)N/N=C/c2ccccc2[N+](=O)[O-])c(C)o1 | -0.261 |  |

From PubChem BioAssay AID2326 (National Center for Advancing Translational Sciences (NCATS), 2010)
